Laboratory results as given in the supplement of paper PMC12024424.
Where a name gives a salt, the structure may show the parent alone.

Assays:
[1] = system: Staphylococcus aureus Sa2 (MRSA, cystic fibrosis isolate); experiment: growth reduction vs untreated control (viable cell count); higher = stronger antibacterial activity; extreme values may be limits of the assay; details: 0.1 mM; 24 h
Experimental: (§1)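 Single-dose screen of the MedChem Express Drug Repurposing Library (0.1 mM, 1% DMSO) against planktonic MRSA S. aureus Sa2 (CF isolate) in TSB in 96-well plates, 37 °C aerobic, 24 h. Assays were run in triplicate and repeated twice.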

[2] = system: Staphylococcus aureus Sa2 (MRSA, cystic fibrosis isolate); experiment: growth reduction vs untreated control (OD550); higher = stronger antibacterial activity; details: 0.1 mM; 24 h
Experimental: as §1

| SMILES | growth reduction [1] [%] | growth reduction [2] [%] |
| --- | --- | --- |
| C1=N/C2=N/c3ccc(OCCN4CCCC4)c(c3)COC/C=C/COCc3cccc(c3)C(=C1)N2 [Pacritinib] | 100 |  |
| OC1(c2ccc(Cl)c(C(F)(F)F)c2)CCN(CCCC(c2ccc(F)cc2)c2ccc(F)cc2)CC1 [Penfluridol] | 100 | 100 |
| O=[N+]([O-])c1ccc(O)c2ncccc12 [Nitroxoline] | 100 | 98.4 |
| NC(=O)[C@@H]1CC[C@@H]2CN1C(=O)N2OS(=O)(=O)O [Avibactam (sodium)] | 97 | 96.6 |
| CC1(C)CC[C@]2(C(=O)O)CC[C@]3(C)[C@H](C(=O)C=C4[C@@]5(C)C=C(C#N)C(=O)C(C)(C)[C@@H]5CC[C@]43C)[C@@H]2C1 [Bardoxolone] | 100 | 100 |
| O=c1nc(OC[C@@H]2COCCO2)cc2n1CCc1cc(C#CC3CC3)ccc1-2 | 93 | 96.2 |
| COc1cc(NC(C)CCCN)c2ncccc2c1 (stereo not drawn) [Primaquine (Diphosphate)] | 94 | 91.2 |
| O=C(O)Cc1ccccc1Nc1c(Cl)cccc1Cl [Diclofenac (diethylamine)] | 100 | 100 |
| O=C(NS(=O)(=O)c1ccc(Br)s1)c1ccc(Cl)cc1Cl [Tasisulam] | 100 | 100 |
| CCCCCCCOc1ccc(CCC(N)(CO)CO)cc1C(F)(F)F [Amiselimod (hydrochloride)] | 100 | 100 |
| C[C@@H](NCCCc1cccc(C(F)(F)F)c1)c1cccc2ccccc12 [Cinacalcet] | 100 | 97.4 |
| CCOC(=O)[C@H](CCc1ccccc1)N[C@@H](C)C(=O)N1[C@H](C(=O)O)C[C@@H]2CCC[C@@H]21 [Ramipril] | 92 | 92.1 |
| C[C@H](CCC(=O)O)[C@H]1CC[C@H]2[C@@H]3CC[C@@H]4C[C@H](O)CC[C@]4(C)[C@H]3C[C@H](O)[C@]12C [Deoxycholic acid] | 100 | 98.3 |
| CCCCCCCC/C=C/CCCCCCCC(=O)OC[C@H]1O[C@@H](n2ccc(N)nc2=O)C(F)(F)[C@@H]1O [Gemcitabine (elaidate)] | 100 | 100 |
| C=Cc1cc(O)cc2nc(-c3ccc(O)c(F)c3)oc12 [Prinaberel] | 100 | 100 |
| CC(=O)Oc1cccc2c1C(=O)c1c(OC(C)=O)cc(C(=O)O)cc1C2=O [Diacerein] | 100 | 93.4 |
| O=c1[nH]c(=O)n([C@H]2C[C@H](O)[C@@H](CO)O2)cc1/C=C/Br [Brivudine] | 100 | 100 |
| CCOC(=O)Nc1ccc(NCc2ccc(F)cc2)nc1N [Flupirtine (Maleate)] | 96 | 100 |
| CCCCc1oc2ccc(NS(C)(=O)=O)cc2c1C(=O)c1ccc(OCCCN(CCCC)CCCC)cc1 [Dronedarone (Hydrochloride)] | 100 | 92.6 |
| C=C1CC[C@H](O)C/C1=C/C=C1\CCC[C@]2(C)[C@@H]([C@H](C)/C=C/[C@H](C)C(C)C)CC[C@@H]12 [Vitamin D2] | 100 | 100 |
| C#C[C@]1(O)CC[C@H]2[C@@H]3CCc4cc(OC5CCCC5)ccc4[C@H]3CC[C@@]21C [Quinestrol] | 99 | 100 |

| SMILES | growth reduction [1] [%] | growth reduction [2] [%] |
| --- | --- | --- |
| O=C(O)c1cc(-c2ccc(F)cc2F)ccc1O [Diflunisal] | 98 | 93.6 |
| CC/C(=C(\c1ccccc1)c1ccc(OCCN(C)C)cc1)c1ccccc1 [Tamoxifen] | 100 | 100 |
| Clc1ccc(Nc2nnc(Cc3ccncc3)c3ccccc23)cc1 [Vatalanib (dihydrochloride)] | 100 | 100 |
| C=CC[C@@H]1/C=C(\C)C[C@H](C)C[C@H](OC)[C@H]2O[C@@](O)(C(=O)C(=O)N3CCCC[C@H]3C(=O)O[C@H](/C(C)=C/[C@@H]3CC[C@@H](O)[C@H](OC)C3)[C@H](C)[C@@H](O)CC1=O)[C@H](C)C[C@@H]2OC [Tacrolimus (monohydrate)] | 100 | 100 |
| COc1cc(C(=O)O)ccc1NC(=O)[C@@H]1N[C@@H](CC(C)(C)C)[C@](C#N)(c2ccc(Cl)cc2F)[C@H]1c1cccc(Cl)c1F [Idasanutlin] | 100 | 100 |
| C[C@H]1O[C@@H](n2cc(F)c(=O)[nH]c2=O)[C@H](O)[C@@H]1O [Doxifluridine] | 100 | 97.9 |
| O=C(Nc1ncc(SCCN2CCCC2)s1)[C@]1(c2ccc(S(=O)(=O)C3CC3)cc2)C[C@H]1C1CCCCC1 [Globalagliatin] | 100 | 100 |
| CN1CCN(c2ccc3nc(-c4c(N)c5c(F)cccc5[nH]c4=O)[nH]c3c2)CC1 [Dovitinib (lactate)] | 99 | 96 |
| CC(C)c1cc(Oc2c(Br)cc(NC(=O)CC(=O)O)cc2Br)ccc1O [Eprotirome] | 100 | 99.3 |
| COc1cc(C(=O)NS(=O)(=O)c2ccccc2C)ccc1Cc1cn(C)c2ccc(NC(=O)OC3CCCC3)cc12 [Zafirlukast] | 100 | 100 |
| NC1=NCC2c3ccccc3Cc3ccccc3N12 (stereo not drawn) [Epinastine] | 100 | 100 |
| CN1CCCN=C1/C=C/c1cccs1 [Pyrantel (pamoate)] | 96 | 91.6 |
| CCCCOc1nc(N)c2c(n1)N(Cc1cccc(CN3CCCC3)c1)CC(=O)N2 [Vesatolimod] | 98 | 100 |
| CN(C(=O)CN(CCO)CC(=O)N(C)C(C)(C)Cc1ccccc1)C(C)(C)Cc1ccccc1 [Oxethazaine] | 100 | 100 |
| Cc1cc(Nc2ncc(Cl)c(Nc3ccccc3S(=O)(=O)C(C)C)n2)c(OC(C)C)cc1C1CCNCC1 [Ceritinib dihydrochloride] | 100 | 100 |
| Cc1cc(C2CCCCC2)n(O)c(=O)c1 [Ciclopirox (olamine)] | 100 | 99.3 |
| CC(=O)OC[C@H]1O[C@@H]([S-])[C@H](OC(C)=O)[C@@H](OC(C)=O)[C@@H]1OC(C)=O.CCP(CC)CC.[Au+] [Auranofin] | 100 | 99.9 |
| CC(=O)O[C@@H]1CC[C@@]2(C)[C@@H](CC[C@]3(C)[C@@H]2C(=O)C=C2[C@@H]4[C@@H](C)[C@H](C)CC[C@]4(C)CC[C@]23C)[C@@]1(C)C(=O)O | 100 | 100 |
| CN(C)CCOc1ccc(/C(=C(/CCCl)c2ccccc2)c2ccccc2)cc1 [Toremifene (citrate)] | 100 | 100 |
| OCCN1CCN(CC/C=C2/c3ccccc3Sc3ccc(C(F)(F)F)cc32)CC1 [Flupentixol dihydrochloride] | 100 | 100 |
| C/C=C(/C(=C/C)c1ccc(O)cc1)c1ccc(O)cc1 [Dienestrol] | 92 | 99.7 |

| SMILES | growth reduction [1] [%] | growth reduction [2] [%] |
| --- | --- | --- |
| Fc1ccc2c(CCNCc3cccc(OCC(F)(F)C(F)F)c3)c[nH]c2c1 [Idalopirdine Hydrochloride] | 100 | 100 |
| CC/C(=C(/CC)c1ccc(O)cc1)c1ccc(O)cc1 [Diethylstilbestrol] | 100 | 100 |
| CN1CCN(c2ccc(C(=O)Nc3n[nH]c4ccc(Cc5cc(F)cc(F)c5)cc34)c(NC3CCOCC3)c2)CC1 [Entrectinib] | 96 | 100 |
| Cc1cn(-c2cc(NC(=O)c3ccc(C)c(Nc4nccc(-c5cccnc5)n4)c3)cc(C(F)(F)F)c2)cn1 [Nilotinib] | 92 | 100 |
| C=C[C@@H]1C[C@]1(NC(=O)[C@@H]1C[C@@H](Oc2ncc(OC)c3ccc(Cl)cc23)CN1C(=O)[C@@H](NC(=O)OC(C)(C)C)C(C)(C)C)C(=O)NS(=O)(=O)C1CC1 [Asunaprevir] | 100 | 100 |
| CCCCCCCCCCCCN1CCCCCC1=O [Laurocapram] | 100 | 100 |
| C=C[C@@](C)(/C=C/c1ccc(O)cc1)CCC=C(C)C [Bakuchiol] | 100 | 100 |
| CC(=O)c1cc2c(o1)C(=O)c1ccccc1C2=O [Napabucasin] | 100 | 100 |
| CC1(C)CCC2=C(O1)c1ccccc1C(=O)C2=O [β-Lapachone] | 100 | 100 |
| COc1cc2/c(=N/c3ccc(Br)cc3F)nc[nH]c2cc1OCC1CCN(C)CC1 [Vandetanib] | 100 | 100 |
| CC(/C=C/C=C(\C)C(=O)O)=C\C=C\C=C(C)\C=C\C=C(/C)C(=O)O [Transcrocetin meglumine salt] | 92 | 100 |
| NC(=O)C1=C(O)[C@@]2(O)C(=O)C3=C(O)c4c(O)cccc4C[C@H]3C[C@H]2CC1=O [Incyclinide] | 100 | 100 |
| CCCSc1nc(N[C@@H]2C[C@H]2c2ccc(F)c(F)c2)c2nnn([C@@H]3C[C@H](OCCO)[C@@H](O)[C@H]3O)c2n1 [Ticagrelor] | 98 | 100 |
| O=C(O)C1(c2ccc(-c3ccc(Cl)c(Cl)c3)c(F)c2)CC1 [Itanapraced] | 100 | 100 |
| CC1CS(=O)(=O)CCN1/N=C/c1ccc([N+](=O)[O-])o1 (stereo not drawn) [Nifurtimox] | 100 | 100 |
| Oc1c(I)cc(Cl)c2cccnc12 [Clioquinol] | 100 | 100 |
| Cc1ccc(C#Cc2ccc(S(=O)(=O)N[C@H](Cc3c[nH]c4ccccc34)C(=O)O)s2)cc1 | 100 | 98.4 |
| C[C@@H](OC[C@@]1(c2ccccc2)CC[C@]2(CCC(=O)N2)CN1)c1cc(C(F)(F)F)cc(C(F)(F)F)c1 [Rolapitant] | 100 | 100 |
| COCC[n+]1c2c(n(Cc3cnccn3)c1C)C(=O)c1ccccc1C2=O [Sepantronium (bromide)] | 100 | 100 |
| COc1cccc2c1C(=O)c1c(O)c3c(c(O)c1C2=O)C[C@@](O)(C(=O)CO)C[C@@H]3O[C@H]1C[C@H](N)[C@H](O)[C@H](C)O1 [Doxorubicin (hydrochloride)] | 100 | 96.1 |
